From PubChem BioAssay (EPA / NIEHS)
“And” between values parts separate entries of the source, which are not always exact repeats. Identical values can stand only once. Records with an inconclusive call do not appear. Some compounds were tested as several samples or in several runs, with calls that do not always agree. The source made the active and inactive calls. The calls were made as follows, unless noted: active = hit-call score of the fitted dose curve at least 0.9, where 1 is the maximum; inactive = score below 0.9.

What was measured:
[1] = read-out: Interleukin-8 (IL8), CXCL8 (gene 3576); test: BSK_SAg_IL8: BioMAP Diversity Plus: SAg Assay for Interleukin-8 (IL8) Biomarker Activity (AID 2283094); details: primary human HUVEC with PBMC; actives raise or lower the signal
Procedure, shortened: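 Chemicals were dosed onto a human endothelial–PBMC co-culture, and IL-8 was quantified by ELISA after 24 h. Both increases and decreases were fitted relative to DMSO.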

[2] = BSK_SAg_Proliferation: Cell Proliferation Assessment in the BioMAP Diversity Plus: SAg Assay (AID 2283095); details: primary human HUVEC with PBMC;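 also: relative cell number as total protein by SRB absorbance in sub-confluent culture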
Procedure, shortened: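 Absorbance of sulforhodamine B at 560 nm reports total protein in a human vascular endothelial/PBMC co-culture after 96 h chemical exposure. Gain or loss of signal is fitted in both directions against DMSO.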

[3] = BSK_SAg_SRB: Viability Assessment in the BioMAP Diversity Plus: SAg Assay (AID 2283096); details: primary human HUVEC with PBMC;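 also: cells read one day after compound addition; hits may be either gain or loss of signal compared with DMSO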
Procedure, shortened: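 Compounds were added to a human vascular co-culture of umbilical vein endothelium and PBMC. After 24 h, parallel cultures were fixed with 10% TCA, stained with 0.1% sulforhodamine B and read at 560 nm. Gain or loss of signal was fitted relative to DMSO.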

[4] = target: human CYP2C9, CYP2C9 (gene 1559) (UniProt P11712); test: NVS_ADME_hCYP2C9: NovaScreen (NVS) CYP450-related Enzyme Activity (ADME) Assay for human CYP2C9 (AID 2283108; active = hit-call score of the fitted dose curve at least 0.9, where 1 is the maximum)
Procedure, shortened: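 Recombinant human CYP2C9 expressed in SF9 cells, fluorogenic substrate, fluorescence read 0.75 h after dosing. Chemicals first run in duplicate at 10 uM, with actives followed in concentration series; loss of signal versus acetonitrile baseline.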

[5] = target: human CYP19A1, CYP19A1 (gene 1588) (UniProt P11511); test: NVS_ADME_hCYP19A1: NovaScreen (NVS) CYP450-related Enzyme Activity (ADME) Assay for human CYP19A1 (AID 2283098; active = hit-call score of the fitted dose curve at least 0.9, where 1 is the maximum)
Procedure, shortened: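 Fluorescence intensity read-out; activity taken as signal loss relative to acetonitrile vehicle. Extracted enzyme, specific substrate, no cells, 0.5 h exposure. Duplicate single-point screen at 10 uM, then concentration–response follow-up for actives.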

[6] = target: human CYP2A6, CYP2A6 (gene 1548) (UniProt P11509); test: NVS_ADME_hCYP2A6: NovaScreen (NVS) CYP450-related Enzyme Activity (ADME) Assay for human CYP2A6 (AID 2283099; active = hit-call score of the fitted dose curve at least 0.9, where 1 is the maximum)
Procedure, shortened: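 Loss of fluorescence signal relative to acetonitrile vehicle reported CYP2A6 inhibition in a cell-free system using insect-cell-derived enzyme. Readings were taken at 0.5 h; top concentration in follow-up dose series was 20 uM.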

human CYP2C9, CYP2C9 (gene 1559), sequence (P11712 whole entry, looked up): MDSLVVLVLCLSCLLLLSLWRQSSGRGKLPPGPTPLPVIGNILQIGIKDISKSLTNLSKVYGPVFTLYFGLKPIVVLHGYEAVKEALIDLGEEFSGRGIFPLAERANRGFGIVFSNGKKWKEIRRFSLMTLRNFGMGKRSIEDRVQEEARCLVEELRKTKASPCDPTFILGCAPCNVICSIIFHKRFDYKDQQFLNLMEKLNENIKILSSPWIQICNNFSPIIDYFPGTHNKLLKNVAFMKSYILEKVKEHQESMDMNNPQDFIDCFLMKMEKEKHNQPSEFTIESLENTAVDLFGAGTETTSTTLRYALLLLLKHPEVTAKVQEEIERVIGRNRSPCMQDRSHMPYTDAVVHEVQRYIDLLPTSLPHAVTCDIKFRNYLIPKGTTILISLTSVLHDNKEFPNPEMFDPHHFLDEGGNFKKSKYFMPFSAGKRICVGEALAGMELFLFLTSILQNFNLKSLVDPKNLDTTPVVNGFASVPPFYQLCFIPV
human CYP19A1, CYP19A1 (gene 1588), sequence (P11511 whole entry, looked up): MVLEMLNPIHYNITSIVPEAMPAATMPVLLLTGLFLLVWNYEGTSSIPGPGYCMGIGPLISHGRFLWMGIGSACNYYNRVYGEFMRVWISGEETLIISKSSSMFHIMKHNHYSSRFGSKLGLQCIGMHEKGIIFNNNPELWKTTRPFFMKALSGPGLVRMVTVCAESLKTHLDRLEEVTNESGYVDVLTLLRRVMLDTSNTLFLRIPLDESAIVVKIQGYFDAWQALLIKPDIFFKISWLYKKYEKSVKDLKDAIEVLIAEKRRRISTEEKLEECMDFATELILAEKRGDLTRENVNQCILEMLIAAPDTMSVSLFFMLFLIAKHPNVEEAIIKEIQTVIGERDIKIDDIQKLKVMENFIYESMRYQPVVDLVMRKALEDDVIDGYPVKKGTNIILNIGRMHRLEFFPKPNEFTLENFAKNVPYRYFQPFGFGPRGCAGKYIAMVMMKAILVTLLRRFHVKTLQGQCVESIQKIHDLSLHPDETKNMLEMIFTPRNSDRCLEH
human CYP2A6, CYP2A6 (gene 1548), sequence (P11509 whole entry, looked up): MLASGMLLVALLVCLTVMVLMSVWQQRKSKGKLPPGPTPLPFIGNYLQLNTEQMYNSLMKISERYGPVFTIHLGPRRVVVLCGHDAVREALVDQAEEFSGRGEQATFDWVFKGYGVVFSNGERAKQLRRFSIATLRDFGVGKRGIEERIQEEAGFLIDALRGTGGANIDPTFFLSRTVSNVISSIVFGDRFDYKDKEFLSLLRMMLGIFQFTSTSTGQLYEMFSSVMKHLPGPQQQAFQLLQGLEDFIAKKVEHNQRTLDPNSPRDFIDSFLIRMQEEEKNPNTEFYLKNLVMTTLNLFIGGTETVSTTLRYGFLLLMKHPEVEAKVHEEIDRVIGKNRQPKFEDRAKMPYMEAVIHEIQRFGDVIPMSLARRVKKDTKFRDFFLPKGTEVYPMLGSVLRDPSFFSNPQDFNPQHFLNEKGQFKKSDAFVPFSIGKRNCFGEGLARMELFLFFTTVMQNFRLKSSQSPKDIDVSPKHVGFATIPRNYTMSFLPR

In the case of `Clc1ccc(C(c2ccc(Cl)cc2)C(Cl)Cl)cc1`, the AC50 [1] is reported as 29 µM (active) and the AC50 [2] is reported as 11.4 µM (active).
With `C[C@]12C=CC3=C4CCC(=O)C=C4CC[C@H]3[C@@H]1CC[C@@H]2O` the outcome [1] was “inactive” and the outcome [2] was “inactive”.
For `COc1cc(C=O)cc2c1[C@H](COC(N)=O)[C@]1(OC(C)=O)ON2C[C@H]2[C@@H]1N2C(C)=O`, the AC50 [1] was 8.56 µM (active) and the AC50 [2] was 0.402 µM (active).
For `C1=Cc2cccc3cccc1c23`, the outcome [1] was “inactive” and the outcome [2] was “inactive”.
With `CCNS(=O)(=O)C(F)(F)C(F)(F)C(F)(F)C(F)(F)C(F)(F)C(F)(F)C(F)(F)C(F)(F)F` the AC50 [1] was 30 µM (active), the outcome [1] was “inactive” and the AC50 [2] was 19.3 µM (active) and 45 µM (active) and 23.6 µM (active). For the same compound, the AC50 [3] was 43.3 µM (active) and 51.2 µM (active), the outcome [3] was “inactive” and the AC50 [4] was 0.226 µM (active).
For `Oc1ccccc1Cl`, the outcome [1] was “inactive” and the outcome [2] was “inactive”.
In the case of `Cc1ccc([N+](=O)[O-])cc1`, the outcome [1] is reported as “inactive” and the outcome [2] is reported as “inactive”.
With `CC(C)(C)OOC(C)(C)CCC(C)(C)OOC(C)(C)C` the outcome [1] was “inactive” and the outcome [2] was “inactive”.
In the case of `COC(=O)Nc1nc2ccccc2[nH]1`, the outcome [1] is reported as “inactive” and the AC50 [2] is reported as 11.2 µM (active).
With `COC(=O)c1ccccc1N` the outcome [1] was “inactive” and the outcome [2] was “inactive”.
For `[O-][Cl+]O`, the outcome [1] was “inactive” and the outcome [2] was “inactive”.
In the case of `CCN(CC)N=O`, the outcome [1] is reported as “inactive” and the outcome [2] is reported as “inactive”.
For `Clc1ccc(Cl)c(Cl)c1`, the outcome [1] was “inactive” and the outcome [2] was “inactive”.
For `CC(C)N(Cc1ccccc1)C(=O)C(C)(C)C`, the outcome [1] was “inactive” and the outcome [2] was “inactive”.
In the case of `C=CCc1ccc2c(c1)OCO2`, the outcome [1] is reported as “inactive” and the outcome [2] is reported as “inactive”.
In the case of `Clc1ccc(C(c2ccc(Cl)cc2)C(Cl)(Cl)Cl)cc1`, the AC50 [1] is reported as 17 µM (active) and the AC50 [2] is reported as 12.7 µM (active).
For `CN(C)c1ccccc1`, the outcome [1] was “inactive” and the outcome [2] was “inactive”.
With `O=[N+]([O-])c1ccc(Oc2ccc(Cl)cc2Cl)cc1` the AC50 [1] was 33.9 µM (active) and the AC50 [2] was 32 µM (active).
For `CN(C)[C@@H]1C(=O)C(C(N)=O)=C(O)[C@@]2(O)C(=O)C3=C(O)c4c(O)cccc4[C@@](C)(O)[C@H]3C[C@@H]12`, the outcome [1] was “inactive” and the outcome [2] was “inactive”.
For `Brc1ccc(Oc2ccccc2)cc1`, the outcome [1] was “inactive” and the outcome [2] was “inactive”.
For `OCCCl`, the outcome [1] was “inactive” and the outcome [2] was “inactive”.
With `CCCSC(=O)N(CCC)CCC` the outcome [1] was “inactive” and the outcome [2] was “inactive”.
For `Cc1ccc(N)c(N)c1`, the outcome [1] was “inactive” and the outcome [2] was “inactive”.
In the case of `CCN(CC)CCO`, the outcome [1] is reported as “inactive” and the outcome [2] is reported as “inactive”.
With `c1ccc(C2CO2)cc1` (stereo not drawn) the outcome [1] was “inactive” and the outcome [2] was “inactive”.
In the case of `N#CC(Br)Br`, the outcome [1] is reported as “inactive” and the outcome [2] is reported as “inactive”.
In the case of `CCC(C)c1ccc(O)cc1` (stereo not drawn), the outcome [1] is reported as “inactive” and the outcome [2] is reported as “inactive”.
With `CC(O)CCO` (stereo not drawn) the outcome [1] was “inactive”, the outcome [2] was “inactive” and the outcome [3] was “inactive”.
In the case of `c1ccc(NNc2ccccc2)cc1`, the outcome [1] is reported as “inactive”, the outcome [2] is reported as “inactive” and the outcome [3] is reported as “inactive”.
With `CS(=O)(=O)NC(=O)c1cc(Oc2ccc(C(F)(F)F)cc2Cl)ccc1[N+](=O)[O-]` the outcome [1] was “inactive”, the outcome [2] was “inactive” and the outcome [3] was “inactive”. The outcome [5] was “inactive” and the AC50 [4] was 6.1 µM (active).
For `c1ccc2c(c1)oc1ccccc12`, the outcome [1] was “inactive” and the outcome [2] was “inactive”.
In the case of `ClC1=C(Cl)C2(Cl)C3C(Cl)C=CC3C1(Cl)C2(Cl)Cl` (stereo not drawn), the AC50 [1] is reported as 27.9 µM (active), the AC50 [2] is reported as 10.9 µM (active) and the AC50 [3] is reported as 31.7 µM (active).
For `CCCCCCCCCCCCCN1CC(C)OC(C)C1` (stereo not drawn), the outcome [1] was “inactive”, the outcome [2] was “inactive” and the outcome [3] was “inactive”.
With `O=C1CCCO1` the outcome [1] was “inactive”, the outcome [2] was “inactive” and the outcome [3] was “inactive”.
For `Cc1ccc(N)cc1`, the outcome [1] was “inactive”, the outcome [2] was “inactive” and the outcome [3] was “inactive”.
In the case of `ClC1=C(Cl)[C@]2(Cl)[C@H]3[C@H]([C@@H]4C=C[C@H]3C4)[C@@]1(Cl)C2(Cl)Cl`, the AC50 [1] is reported as 30.9 µM (active), the AC50 [2] is reported as 15 µM (active) and the AC50 [3] is reported as 25.8 µM (active).
For `Cc1ccc(N=C=O)cc1N=C=O`, the outcome [1] was “inactive”, the AC50 [2] was 10.5 µM (active) and the outcome [3] was “inactive”.
With `O=Cc1ccco1` the outcome [1] was “inactive”, the outcome [2] was “inactive” and the outcome [3] was “inactive”.
In the case of `CC(C)(C)OOC(=O)c1ccccc1`, the outcome [1] is reported as “inactive”, the outcome [2] is reported as “inactive” and the outcome [3] is reported as “inactive”.
For `CN(C)c1ccc(C(=O)c2ccc(N(C)C)cc2)cc1`, the outcome [1] was “inactive”, the AC50 [2] was 0.578 µM (active) and the AC50 [3] was 14.6 µM (active).
For `CNC(=O)Oc1cccc2c1OC(C)(C)C2`, the outcome [1] was “inactive”, the outcome [2] was “inactive” and the outcome [3] was “inactive”.
With `C[N+](C)(C)CC1CO1` (stereo not drawn) the outcome [1] was “inactive”, the outcome [2] was “inactive” and the outcome [3] was “inactive”. The outcome [6] was “inactive”.
For `O=C(Oc1ccc(Br)cc1)N1CCN2CCC1CC2`, the outcome [1] was “inactive”, the outcome [2] was “inactive” and the outcome [3] was “inactive”.
With `OCCCBr` the outcome [1] was “inactive”, the outcome [2] was “inactive” and the outcome [3] was “inactive”.
In the case of `c1ccc(N=Nc2ccccc2)cc1`, the outcome [1] is reported as “inactive”, the outcome [2] is reported as “inactive” and the outcome [3] is reported as “inactive”.
With `CCCCCCCCOC(=O)c1ccc(C(=O)OCCCCCCCC)c(C(=O)OCCCCCCCC)c1` the outcome [1] was “inactive”, the outcome [2] was “inactive” and the outcome [3] was “inactive”.
For `Cn1cc(-c2ccccc2)c(=O)c(-c2cccc(C(F)(F)F)c2)c1`, the outcome [1] was “inactive”, the outcome [2] was “inactive” and the outcome [3] was “inactive”.
With `Clc1ccccc1Cl` the outcome [1] was “inactive”, the outcome [2] was “inactive” and the outcome [3] was “inactive”. For the same compound, the outcome [5] was “inactive” and the outcome [6] was “inactive”.
For `O=P(OCCCl)(OCCCl)OCCCl`, the outcome [1] was “inactive”, the outcome [2] was “inactive” and the outcome [3] was “inactive”.
For `O=C(O)C1C2CCC(O2)C1C(=O)O` (stereo not drawn), the outcome [1] was “inactive”, the AC50 [2] was 18.6 µM (active) and the AC50 [3] was 25.6 µM (active).
For `CCCCCOC(=O)c1ccccc1C(=O)OCCCCC`, the AC50 [1] was 30.8 µM (active), the AC50 [2] was 31.9 µM (active) and the AC50 [3] was 32.4 µM (active).
In the case of `[As]#[In]`, the outcome [1] is reported as “inactive”, the outcome [2] is reported as “inactive” and the outcome [3] is reported as “inactive”.
In the case of `CCC[CH2][Sn]([Cl])([CH2]CCC)[CH2]CCC`, the AC50 [1] is reported as 0.148 µM (active), the AC50 [2] is reported as 0.148 µM (active) and the AC50 [3] is reported as 0.148 µM (active).
With `Nc1cc(Cl)cc(C(=O)O)c1Cl` the outcome [1] was “inactive”, the outcome [2] was “inactive” and the outcome [3] was “inactive”.
